# According to PubChem BioAssay:
# Entries with a potency or affinity are not part of this list. Results filed as inconclusive are left out. Unmarked numbers belong to inactive results. No rule for the calls is given here.
# Assay: non-specific cell cytotoxicity, dose response, cytotoxicity control for PAX8 inhibitor project, plate reader, dry powder samples (AID 743021)
# Conditions: cell line, non-specific cytotoxicity counter-screen; series mostly up to 35 µM; activity change, negative = cytotoxicity: at the top concentration
row,SMILES,"activity change, negative = cytotoxicity"
1,C[C@H](CO)N1C[C@H](C)[C@@H](CN(C)Cc2ccc(Oc3ccccc3)cc2)Oc2ccc(NS(=O)(=O)c3ccc(F)cc3)cc2CC1=O,8.15%
2,O=C(C[C@@H]1CC[C@@H]2[C@H](COC[C@H](O)CN2S(=O)(=O)c2ccccc2Cl)O1)N1CCC(Cc2ccccc2)CC1,-9.79%
3,C[C@H](CO)N1C[C@H](C)[C@H](CN(C)Cc2ccc(Cl)c(Cl)c2)OCCCC[C@H](C)Oc2ccc(NC(=O)Nc3ccc(C(F)(F)F)cc3)cc2C1=O,-18.8%
4,COc1ccc(C#Cc2ccc([C@@H]3[C@H](CO)N4CCCCN(C(=O)Nc5ccc(F)cc5)C[C@@H]34)cc2)cc1,-25.3% [at 30 µM]
5,C[C@H]1CCCCO[C@H](CN(C)C(=O)NC2CCCCC2)[C@@H](C)CN([C@@H](C)CO)C(=O)c2cc(NC(=O)Nc3ccc(C(F)(F)F)cc3)ccc2O1,-14.3%
6,C[C@@H]1CCCCO[C@H](CN(C)S(=O)(=O)c2cccs2)[C@@H](C)CN([C@@H](C)CO)C(=O)c2cc(NC(=O)Nc3ccc(C(F)(F)F)cc3)ccc2O1,-5.04% [at 16 µM]
7,C[C@H](O)C#Cc1cnc2c(c1)C(=O)N([C@H](C)CO)C[C@@H](C)[C@@H](CN(C)Cc1ccc(-c3ccccc3)cc1)O2,-7.82%
8,Cc1ccc(S(=O)(=O)N2CC[C@@H]3[C@H](CO)N(C)c4ccc(-c5ccc(C#N)cc5)cc4[C@@H]32)cc1,-18.5%
9,O=C(C[C@H]1CC[C@H]2[C@@H](COC[C@@H](O)CN2Cc2ccc3c(c2)OCO3)O1)Nc1ccc(-c2ccccc2)cc1,-5.39%
10,COc1ccc(CN(C)C[C@H]2OCCCC[C@H](C)Oc3ccc(NC(=O)Nc4ccc(C(F)(F)F)cc4)cc3C(=O)N([C@@H](C)CO)C[C@@H]2C)cc1,-17%
11,C[C@@H]1CN([C@@H](C)CO)C(=O)c2cc(NC(=O)Nc3ccc(C(F)(F)F)cc3)ccc2O[C@@H](C)CCCCO[C@@H]1CN(C)Cc1ccncc1,-19.1%
12,C[C@@H]1CCCCO[C@@H](CN(C)Cc2ccc(C(F)(F)F)cc2)[C@H](C)CN([C@H](C)CO)C(=O)c2cc(NS(=O)(=O)c3ccccc3)ccc2O1,-23.6%
13,N#C[C@@H]1[C@@H](c2ccc(-c3cccc(F)c3)cc2)[C@H](CO)N1C(=O)NC1CCCC1,-19.2%
14,C[C@@H]1CN([C@H](C)CO)C(=O)c2cc(NC(=O)Nc3ccc(F)cc3)ccc2O[C@@H](C)CCCCO[C@H]1CN(C)C(=O)C1CCCCC1,0.374%

# Assay: NIH:OVCAR-3 ovarian cancer cell cytotoxicity, dose response, PAX8 inhibitor project, plate reader, dry powder samples (AID 743044)
# Conditions: NIH:OVCAR-3 ovarian cancer cell viability; max activity: at 35 µM, stronger effect = lower value unless noted; series mostly up to 50 µM; activity change, negative = cytotoxicity: at the top concentration
row,SMILES,max activity
1,C[C@H](CO)N1C[C@H](C)[C@@H](CN(C)Cc2ccc(Cl)c(Cl)c2)Oc2ccc(NC(=O)Nc3ccc(C(F)(F)F)cc3)cc2CC1=O,"17.7% [at 0.5 µM, stronger effect = lower value]"
2,O=C(C[C@@H]1CC[C@@H]2[C@H](COC[C@H](O)CN2Cc2ccc3c(c2)OCO3)O1)Nc1ccc(-c2ccccc2)cc1,"25.3% [at 0.5 µM, stronger effect = lower value]"
3,COc1cccc(-c2ccc([C@H]3[C@@H](CO)N(C(=O)c4ccccn4)[C@H]3C#N)cc2)c1,-40.2%
4,C[C@@H]1CCCCO[C@@H](CN(C)Cc2ccc(C(F)(F)F)cc2)[C@H](C)CN([C@H](C)CO)C(=O)c2cc(NC(=O)c3ccccc3)ccc2O1,-25.3%
5,COc1ccc(NC(=O)N2CCCCN3[C@H](CO)[C@H](c4ccc(C#Cc5ccccc5)cc4)[C@H]3C2)cc1,-17.7%
6,C[C@H]1CCCCO[C@H](CN(C)C(=O)Nc2ccc(C(F)(F)F)cc2)[C@@H](C)CN([C@@H](C)CO)C(=O)c2cc(NS(=O)(=O)c3ccccc3)ccc2O1,"-16.1% [at 8 µM, stronger effect = lower value]"
7,C[C@@H]1CN([C@@H](C)CO)C(=O)c2cc(NC(=O)Cc3ccccc3)ccc2O[C@@H](C)CCCCO[C@@H]1CN(C)Cc1ccc(C(F)(F)F)cc1,-8.58%
8,C[C@@H]1CN([C@@H](C)CO)C(=O)Cc2cc(NC(=O)C3CCCCC3)ccc2O[C@H]1CN(C)Cc1ccc(Cl)c(Cl)c1,"-14.6% [at 8 µM, stronger effect = lower value]"
9,C[C@@H]1CN([C@H](C)CO)C(=O)c2cc(NS(=O)(=O)c3ccccc3)ccc2O[C@@H](C)CCCCO[C@@H]1CN(C)Cc1ccc(Cl)c(Cl)c1,"-20% [at 9 µM, stronger effect = lower value]"
10,Cc1cccc(S(=O)(=O)N2CC[C@@H]3[C@H](CO)N(C)c4ccc(C#Cc5ccc(F)cc5)cc4[C@@H]32)c1,"-16.3% [at 30 µM, stronger effect = lower value]"
11,O=C(C[C@H]1CC[C@@H]2[C@H](COC[C@H](O)CN2S(=O)(=O)c2cccc(F)c2)O1)Nc1ccc(-c2ccccc2)cc1,"27.1% [at 0.5 µM, stronger effect = lower value]"
12,C[C@H]1CCCCO[C@H](CN(C)C(=O)Nc2cccc3ccccc23)[C@@H](C)CN([C@@H](C)CO)C(=O)c2cc(NS(=O)(=O)c3ccc(F)cc3)ccc2O1,"28.1% [at 0.5 µM, stronger effect = lower value]"
13,C[C@H]1CN([C@@H](C)CO)C(=O)c2c(c3ccccc3n2C)-c2ccccc2CO[C@@H]1CN(C)Cc1cccc(C(F)(F)F)c1,"14.4% [at 0.26 µM, stronger effect = lower value]"
14,CN(C[C@H]1N[C@@H](CO)[C@@H]1c1ccc(-c2cccc(F)c2)cc1)S(C)(=O)=O,"23.7% [at 8 µM, stronger effect = lower value]"
15,C[C@@H]1CN([C@@H](C)CO)C(=O)Cc2cc(NS(=O)(=O)c3ccc(Cl)cc3)ccc2O[C@H]1CN(C)Cc1ccc(Cl)c(Cl)c1,"11% [at 16 µM, stronger effect = lower value]"
16,Cc1ccccc1-c1ccc([C@@H]2[C@@H](CO)N3CCCCN(C(=O)NC4CCCC4)C[C@H]23)cc1,"-4.19% [at 16 µM, stronger effect = lower value]"
17,Cc1ccc(S(=O)(=O)Nc2ccc3c(c2)C(=O)N([C@H](C)CO)C[C@@H](C)[C@H](CN(C)S(=O)(=O)c2ccc(C)cc2)OCCCC[C@H](C)O3)cc1,"32.9% [at 0.26 µM, stronger effect = lower value]"

row,SMILES,max activity
1,C[C@@H]1CCCCO[C@@H](CN(C)Cc2ccc(Cl)c(Cl)c2)[C@H](C)CN([C@H](C)CO)C(=O)c2cc(NS(=O)(=O)c3ccc(Cl)cc3)ccc2O1,-24.1%
2,C[C@@H]1CCCCO[C@@H](CN(C)C(=O)Nc2ccc(F)cc2)[C@H](C)CN([C@H](C)CO)C(=O)c2cc(NS(=O)(=O)c3ccc(Cl)cc3)ccc2O1,17.7%
3,C[C@@H]1CCCCO[C@@H](CN(C)Cc2ccc(C(F)(F)F)cc2)[C@H](C)CN([C@@H](C)CO)C(=O)c2cc(NS(=O)(=O)c3ccc(F)cc3)ccc2O1,-6.08%
4,C[C@H](CO)N1C[C@H](C)[C@H](CN(C)S(=O)(=O)c2ccc(F)cc2)OCCCC[C@H](C)Oc2ccc(NS(=O)(=O)c3ccc(Cl)cc3)cc2C1=O,"-16.9% [at 4.2 µM, stronger effect = lower value]"
5,C[C@@H]1CN([C@@H](C)CO)C(=O)c2cc(NC(=O)Cc3ccccc3)ccc2O[C@@H](C)CCCCO[C@H]1CN(C)Cc1ccc(C(F)(F)F)cc1,-16.1%
6,N#C[C@@H]1[C@@H](c2ccc(-c3ccccc3F)cc2)[C@@H](CO)N1C(=O)C1CCC1,-15.9%
7,C[C@H](CO)N1C[C@H](C)[C@@H](CN(C)Cc2ccc(Oc3ccccc3)cc2)Oc2ccc(NS(=O)(=O)c3ccc(F)cc3)cc2CC1=O,"-23.5% [at 4.2 µM, stronger effect = lower value]"
8,O=C(C[C@@H]1CC[C@@H]2[C@H](COC[C@H](O)CN2S(=O)(=O)c2ccccc2Cl)O1)N1CCC(Cc2ccccc2)CC1,-15.3%
9,C[C@H](CO)N1C[C@H](C)[C@H](CN(C)Cc2ccc(Cl)c(Cl)c2)OCCCC[C@H](C)Oc2ccc(NC(=O)Nc3ccc(C(F)(F)F)cc3)cc2C1=O,"27.7% [at 2.1 µM, stronger effect = lower value]"
10,COc1ccc(C#Cc2ccc([C@@H]3[C@H](CO)N4CCCCN(C(=O)Nc5ccc(F)cc5)C[C@@H]34)cc2)cc1,"-123% [at 30 µM, stronger effect = lower value]"
11,C[C@H]1CCCCO[C@H](CN(C)C(=O)NC2CCCCC2)[C@@H](C)CN([C@@H](C)CO)C(=O)c2cc(NC(=O)Nc3ccc(C(F)(F)F)cc3)ccc2O1,-30.4%
12,C[C@@H]1CCCCO[C@H](CN(C)S(=O)(=O)c2cccs2)[C@@H](C)CN([C@@H](C)CO)C(=O)c2cc(NC(=O)Nc3ccc(C(F)(F)F)cc3)ccc2O1,-21.9%
13,C[C@H](O)C#Cc1cnc2c(c1)C(=O)N([C@H](C)CO)C[C@@H](C)[C@@H](CN(C)Cc1ccc(-c3ccccc3)cc1)O2,"29.8% [at 2.1 µM, stronger effect = lower value]"
14,Cc1ccc(S(=O)(=O)N2CC[C@@H]3[C@H](CO)N(C)c4ccc(-c5ccc(C#N)cc5)cc4[C@@H]32)cc1,"67.4% [at 2.1 µM, stronger effect = lower value]"
15,O=C(C[C@H]1CC[C@H]2[C@@H](COC[C@@H](O)CN2Cc2ccc3c(c2)OCO3)O1)Nc1ccc(-c2ccccc2)cc1,"60.4% [at 2.1 µM, stronger effect = lower value]"
16,COc1ccc(CN(C)C[C@H]2OCCCC[C@H](C)Oc3ccc(NC(=O)Nc4ccc(C(F)(F)F)cc4)cc3C(=O)N([C@@H](C)CO)C[C@@H]2C)cc1,-11.3%
